Source: PubChem BioAssay (NCATS)
Where “and” joins values, the source holds several entries; their conditions need not be identical. Equal entries are not always repeated. Results filed as inconclusive are left out. Calls of active or inactive are those of the source. Unless noted, calls come from the whole dose curve; as a rule, active = well fitted curve in the direction sought with a large enough effect; inconclusive = small, poorly fitted or top-dose-only effect, or another doubt; inactive = no such curve, though single readings can be large; an effect the other way counts as inactive or inconclusive.

Legend:
[1] = Cell Viability - BJ (AID 421; calls by dose curve;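 note: potency is the fitted concentration of half-maximal effect; cells exposed to compound for 40 hours at 37 °C before readout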); settings: BJ fibroblast viability, qHTS
How it was run: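 Quantitative HTS: ATP depletion in BJ cells after 40 hr compound exposure in complete culture medium, detected with CellTiter-Glo; AC50 from standard Hill fits.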

[2] = Cell Viability - MRC5 (AID 434; calls by dose curve;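 note: potency is the fitted concentration of half-maximal effect; cells exposed to compound for 40 hours at 37 °C; potency reflects cytotoxicity seen as loss of intracellular ATP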); settings: MRC5 lung fibroblast viability, qHTS
How it was run: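 Decrease in intracellular ATP, quantified by luciferase light output, reflects compound toxicity toward MRC5 cells exposed for 40 hr in complete culture medium. Concentration-response curves, scaled between DMSO and 100 uM tamoxifen, gave AC50 values.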

[3] = target: Mitogen-activated protein kinase 10 (Mus musculus) (UniProt Q61831); assay: JNK3 AlphaScreen Assay (AID 530; active = well fitted curve in either direction with a large enough effect, not every such curve was filed as active;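 note: kinase came from lysate of stimulated human HepG2 cells; signal reports phosphorylation of biotinylated GST-cJun 1-79 at Ser73 with 10 µM ATP; % is set by controls: 0 for no effect and ±100 for the full control effect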); settings: JNK3 lysate, c-Jun phosphorylation; series mostly up to 57.1 µM
How it was run: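 Phosphorylation of biotinylated GST-cJun(1-79) at Ser73 is measured by AlphaScreen proximity luminescence. Enzyme is JNK3 in HepG2 lysates activated with interleukin-1beta and tumor necrosis factor alpha; ATP is 10 uM final.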

[4] = Cell Viability - NIH 3T3 (AID 541); settings: NIH 3T3 cell viability, qHTS; activity change, negative = cytotoxicity: at 92.2 µM (top of the series); note: nearly all actives have a fitted effect of over 25% in size; note: potency is the fitted concentration of half-maximal effect;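 for activity change, negative = cytotoxicity: plate controls were DMSO alone for no effect and tamoxifen positive control for full effect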
How it was run: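 Intracellular ATP (CellTiter-Glo luminescence, 20 min at room temperature) measured after 40 hr compound exposure at 37 °C of 1000 NIH 3T3 mouse fibroblasts/well in complete medium; AC50 derived by Hill-equation modelling of qHTS concentration-response curves.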

[5] = Cell Viability - Mesenchymal (AID 546); settings: mesenchymal cells viability, qHTS; activity change, negative = cytotoxicity: at 91.7 µM (top of the series);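 note: cells exposed to compound for 40 hours before reading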
How it was run: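 In this qHTS cytotoxicity format, glomerulus-derived human mesenchymal kidney cells received compound for 40 hr, then luciferase-based ATP quantitation. Concentration-response data were fitted with the Hill equation.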

[6] = Cellular Toxicity (caspase-3) HepG2 (AID 654); settings: HepG2 caspase-3 activation, luminescence, 0% = DMSO only, 100% = tamoxifen; series mostly up to 92.2 µM;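 note: cells exposed to compound for 16 hours before reading; 0% = DMSO alone and 100% = caspase signal from 100 µM tamoxifen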
How it was run: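 Caspase 3/7 activation is measured as a luminescence increase (aminoluciferin substrate) after 16 h compound exposure of human hepatocarcinoma HepG2 cells. AC50 values are Hill fits, scaled between DMSO baseline and 100 uM tamoxifen stimulation.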

[7] = Cellular Toxicity (caspase-3) HUV-EC-C (AID 656); settings: HUV-EC-C cells, caspase-3 activation (apoptosis), vehicle = 0, 100 µM tamoxifen = 100%; series mostly up to 92.2 µM
How it was run: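 Luminescent Caspase-Glo 3/7 readout after 16 h, 37 °C compound exposure of HUV-EC-C endothelial cells, 1000 per well, complete medium. AC50 derived by Hill fitting, with DMSO as baseline and 100 uM tamoxifen as full activation.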

[8] = Cellular Toxicity (caspase-3) MRC-5 (AID 659); settings: MRC-5 cells, luminescence, normalized: DMSO 0%, 10 µM staurosporine 100%; series mostly up to 91.7 µM
How it was run: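 Apoptosis readout in MRC-5 cells: luciferase light generated after caspase 3/7 cleaves a peptide-aminoluciferin substrate, measured post 16 hr compound incubation at 37 °C.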

[9] = Cellular Toxicity (caspase-3) Mesangial (AID 660); settings: mesangial cells, normalized: DMSO 0%, 100 µM tamoxifen 100%; series mostly up to 91.7 µM;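 note: combined caspase 3 and 7 activity read by Caspase-Glo luminescence; cells exposed to compound for 16 h before the caspase read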
How it was run: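 Caspase 3/7 activation measured by Caspase-Glo 3/7 luminescence (20 min, room temperature) following 16 h exposure of mesangial cells (1000/well); AC50 from Hill-equation fit, normalized to DMSO and 100 uM tamoxifen.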

[10] = Cellular Toxicity (caspase-3) Hek293 (AID 664); settings: HEK293 caspase-3 activation, DMSO = 0%, 100 µM tamoxifen = 100%; series mostly up to 92.2 µM;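 note: cells exposed to compound for 16 h at 37 °C before readout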
How it was run: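 Concentration-response qHTS: caspase 3/7 activation measured by luminescent aminoluciferin substrate cleavage after 16 h compound exposure of Hek 293 cells. AC50 from Hill equation, with DMSO as basal and 100 uM tamoxifen as 100%.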

[11] = Cellular Toxicity (caspase-3) Renal Proximal Tubule (AID 667); settings: renal proximal tubule cells, primary cells freshly taken from rat, solvent-only wells 0%, staurosporine 100%; series mostly up to 91.7 µM;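 note: cells exposed to compound for 16 hours at 37 °C before detection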
How it was run: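 Caspase 3/7 activation measured by luminescent aminoluciferin release in primary rat proximal tubule cells after 16 hr compound exposure at 37 °C. AC50 from Hill-fitted concentration-response, scaled between DMSO and 10 uM staurosporine.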

[12] = MultiTox-Fluor Cytotoxicity Assay - LYMP1-003 - Live Cells (AID 962); settings: LYMP1-003 lymphoblastoid cells, MultiTox-Fluor live-cell protease fluorescence; series mostly up to 92.2 µM;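 note: cells exposed to compound for 16 hours at 37 °C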; note: potency is the fitted concentration of half-maximal effect
How it was run: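 Live-cell protease activity (GF-AFC substrate, 405/510 nm, 60 min at room temperature) after 16 h, 37 C compound exposure of human lymphoblastoid LYMP1-003 cells; concentration-response fitted to the Hill equation for AC50.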

[13] = Cell Viability - LYMP1-003 - Assay at 40 hr (AID 964); settings: LYMP1-003 lymphoblastoid viability; series mostly up to 92.2 µM; note: nearly all actives have a fitted effect of over 60% in size; note: potency is the fitted concentration of half-maximal effect
How it was run: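 Viability is taken as cellular ATP, read by CellTiter-Glo luminescence after 40 h of compound exposure at 37 C. Cells: human lymphoblastoid line LYMP1-003 at 2500/well; AC50 values derived by Hill-equation fitting of concentration-response data.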

[14] = Cell Viability - LYMP2-011 (AID 969); settings: LYMP2-011 lymphoblastoid cells viability; series mostly up to 92.2 µM; note: nearly all actives have a fitted effect of over 60% in size; note: potency is the fitted concentration of half-maximal effect
How it was run: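 Cytotoxicity qHTS with ATP content as read-out: lymphoblastoid cells (2500/well) exposed to compound for 24 h at 37 C, then luciferase luminescence measured. Concentration-response data fitted with the standard Hill equation to give AC50.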

[15] = Cell Viability - LYMP2-013 (AID 970); settings: LYMP2-013 lymphoblastoid cells viability; series mostly up to 92.2 µM; note: nearly all actives have a fitted effect of over 55% in size; note: potency is the fitted concentration of half-maximal effect
How it was run: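 qHTS cytotoxicity: ATP-dependent luminescence (CellTiter-Glo, 30 min room temperature) read after 24 h compound exposure at 37 C of 2500 LYMP2-013 lymphoblastoid cells per well. Concentration-response fitted with Hill equation to give AC50.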

[16] = Cell Viability - LYMP2-017 (AID 972); settings: LYMP2-017 lymphoblastoid cell viability; series mostly up to 92.2 µM; note: nearly all actives have a fitted effect of over 55% in size; note: potency is the fitted concentration of half-maximal effect; for activity change, negative = cytotoxicity: % is set by controls: 0 for no effect and ±100 for the full control effect
How it was run: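 CellTiter-Glo luminescence (cellular ATP, 30 min RT) measured cytotoxicity after 24 hr compound treatment at 37 C. Cells were a human lymphoblastoid line, LYMP2-017, plated at 2500/well and incubated 5 hr first; concentration-response fitted with Hill equation for AC50.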

[17] = Cell Viability - LYMP2-007 (AID 979); settings: LYMP2-007 lymphoblastoid cell viability; series mostly up to 92.2 µM;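 note: cells exposed to compound for 24 h before reading; nearly all actives have a fitted effect of over 60% in size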; note: potency is the fitted concentration of half-maximal effect;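 for activity change, negative = cytotoxicity: 0% = DMSO only and the negative end = 92 µM tetraoctylammonium bromide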
How it was run: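 AC50 values come from Hill-equation fits of luminescent intracellular ATP (CellTiter-Glo, 30 min, room temperature) following 24 h compound exposure at 37 C. Cells: LYMP2-007 lymphoblastoid line, 2500 per well, in complete culture medium.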

[18] = qHTS Assay for Identification of Small Molecule Inducers of Hypoxia Response (AID 2120; active = well fitted curve in the direction sought with a large enough effect in the signal ratio, with a control signal flat, not every such curve was filed as active; the % refers to the signal ratio; note: 0% is about no effect); settings: hypoxia response reporter cells, beta-lactamase ratio readout; series mostly up to 104 µM
How it was run: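 Reporter induction read as the CCF4 blue/green (460nm/530nm) emission ratio after 2.5 h dye loading at room temperature. ME-180 HRE-beta-lactamase cells received titrated compounds for 17 h at 37 degrees Celsius; AC50 values derived.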

[19] = qHTS assay for small molecule antagonists of retinoid X receptor alpha signaling (AID 588546); settings: HEK293T RXRa-UAS-bla, beta-lactamase ratio, antagonist mode; measured here: W530 green channel, cytotoxicity proxy;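 note: cells stimulated with 9-cis-retinoic acid as agonist; % is set by controls: 0 for no effect and ±100 for the full control effect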
How it was run: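 Beta-lactamase reporter inhibition, read as CCF4 fluorescence ratio (ex 405, em 460/530 nm) after 2 h at RT. HEK293T UAS-bla cells, 2500/well, were stimulated with 9-cis-RA at 500 or 100 nM final alongside test compound for 18 h at 37 C.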

[20] = target: Peroxisome proliferator-activated receptor alpha (Homo sapiens) (UniProt Q07869); assay: qHTS assay for small molecule agonists of the peroxisome proliferator-activated receptor alpha (PPARalpha) signaling pathway (AID 651778); settings: PathHunter PPARalpha complementation, chemiluminescence, 6 h; max response: stronger effect = higher value; note: % of control where 0% means no effect
How it was run: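 Cells plated at 2,000/well and held overnight at 37 C, 5% CO2, then compound added by pin tool for 6 hr; after PathHunter detection reagent and 60 min at room temperature, chemiluminescence from enzyme complementation was read.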

Sequence of Peroxisome proliferator-activated receptor alpha (Homo sapiens) (Q07869 whole entry, looked up): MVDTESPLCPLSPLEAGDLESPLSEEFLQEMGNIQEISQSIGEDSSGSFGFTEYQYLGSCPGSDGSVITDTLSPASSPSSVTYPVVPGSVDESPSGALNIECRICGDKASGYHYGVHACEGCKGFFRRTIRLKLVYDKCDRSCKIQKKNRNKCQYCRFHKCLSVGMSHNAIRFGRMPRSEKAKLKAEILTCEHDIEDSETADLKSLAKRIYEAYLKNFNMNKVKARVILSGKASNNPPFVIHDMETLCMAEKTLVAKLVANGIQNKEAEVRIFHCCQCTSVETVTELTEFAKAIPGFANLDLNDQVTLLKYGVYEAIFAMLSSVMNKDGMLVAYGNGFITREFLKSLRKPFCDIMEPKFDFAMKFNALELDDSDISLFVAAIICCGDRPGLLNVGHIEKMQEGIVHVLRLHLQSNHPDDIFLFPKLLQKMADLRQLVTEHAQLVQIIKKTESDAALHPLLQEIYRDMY

OCCNCCO
-14.5% and -2.92%: max response [19]
inactive: Potency [1] > 92 µM | Potency [2] > 92 µM | Potency [3] | Potency [4] | activity change, negative = cytotoxicity [5] 11.5% | outcome [6] | outcome [7] | outcome [8] | outcome [9] | outcome [10] | outcome [11] | Potency [12] | Potency [13] | Potency [14] | Potency [15] | Potency [16] | Potency [17] | outcome [18] | max response [20] 0.687% and 0.279%

C=CCOC(=O)c1ccccc1C(=O)OCC=C
-4.9% and -9.66%: max response [19]
inactive: Potency [1] > 92 µM | Potency [2] > 92 µM | Potency [3] | Potency [4] | activity change, negative = cytotoxicity [5] -9.3% | outcome [6] | outcome [7] | outcome [8] | outcome [9] | outcome [10] | outcome [11] | Potency [12] | Potency [13] | Potency [14] | Potency [15] | Potency [16] | Potency [17] | outcome [18] | max response [20] 16.2% and -0.609%

Clc1cc(Cl)c(Cl)cc1Cl
inactive: Potency [1] > 92 µM | Potency [2] > 92 µM | Potency [3] | Potency [4] | activity change, negative = cytotoxicity [5] 9.51% | outcome [6] | outcome [7] | outcome [8] | outcome [9] | outcome [10] | outcome [11] | Potency [12] | Potency [13] | Potency [14] | Potency [15] | Potency [16] | Potency [17] | outcome [18] | max response [20] -0.154% and -0.267%
-13.2% and -12.3%: max response [19]

CCCCCCCCOC(=O)c1cc(O)c(O)c(O)c1
-11.7%: max response [19]
inactive: max response [20] -2.68%

O=[N+]([O-])c1cccc(Cl)c1Cl
3.16% and 3%: max response [19]
inactive: Potency [1] > 92 µM | Potency [2] > 92 µM | Potency [3] | Potency [4] | activity change, negative = cytotoxicity [5] 4.81% | outcome [6] | outcome [7] | outcome [8] | outcome [9] | outcome [10] | outcome [11] | Potency [12] | Potency [13] | Potency [14] | Potency [15] | Potency [16] | Potency [17] | outcome [18] | max response [20] -3.44% and -1.57%

C=CC(=O)OCCOCCOCCOCCOC(=O)C=C
inactive: Potency [1] > 92 µM | Potency [3] | outcome [6] | outcome [7] | outcome [8] | outcome [9] | outcome [10] | outcome [11] | outcome [18] | max response [20] -0.0133% and -3.95%
active: Potency [2] 41.6 µM | Potency [4] 2.51 µM and 3.98 µM | activity change, negative = cytotoxicity [5] -89.5% and -83.9% | Potency [12] 25.1 µM and 31.6 µM | Potency [13] 12.6 µM and 31.6 µM | Potency [14] 20 µM and 25.1 µM | Potency [15] 20 µM and 25.1 µM | Potency [16] 20 µM | Potency [17] 20 µM

C=Cc1ccccc1Cl
-3.63%: max response [19]
inactive: Potency [1] > 92 µM | Potency [2] > 92 µM | Potency [3] | Potency [4] | activity change, negative = cytotoxicity [5] 4.39% | outcome [6] | outcome [7] | outcome [8] | outcome [9] | outcome [10] | outcome [11] | Potency [12] | Potency [13] | Potency [14] | Potency [15] | Potency [16] | Potency [17] | outcome [18] | max response [20] -0.389%

COc1ccccc1CNc1nc(-c2ccc(C(=O)N(C)C)cc2)nc2ccccc12
inactive: Potency [3]

COc1ccc2[nH]cc(CCNc3cc(-c4cccc(C#N)c4)ncn3)c2c1
inactive: Potency [3]

COCC(=O)O
inactive: Potency [1] > 92 µM | Potency [2] > 92 µM | Potency [3] | Potency [4] | activity change, negative = cytotoxicity [5] 2.06% | outcome [6] | outcome [7] | outcome [8] | outcome [9] | outcome [10] | outcome [11] | Potency [12] | Potency [13] | Potency [14] | Potency [15] | Potency [16] | Potency [17] | outcome [18] | max response [20] -0.223% and -0.993%
10.5% and -3.07%: max response [19]
